These results are taken from PubChem BioAssay.

Molecules are shown by their SMILES. A number with no mark means an inactive call. For some of these results: Measured potencies and affinities stand elsewhere. Calls of active or inactive are those of the source. Unless noted, no rule for the calls is given here.

Usually inhibition stands for the relative decrease from the control value, in per cent.

The nature of experiment [1]: antimalarial activity against Dd2 strain (AID 2302;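 active = growth inhibition above 50% at the single 2 µM test dose, taken to imply half-maximal potency below 2 µM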;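 also: 0% = DMSO untreated growth and 100% = chloroquine plus artemisinin killed control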). The settings on record: P. falciparum Dd2 in RBCs, LDH growth readout, 72 h; at 2 µM; hits give high values.
Experiment [2] in a line: HepG2 cytotoxicity, primary screen, cytotoxicity control for P. falciparum antimalarial project, cell-based, ATP luminescence (AID 2303;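 active = inhibition above 50%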;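 also: 0% = DMSO wells and 100% = digitonin-killed cells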). The settings on record: HepG2 viability, 24-48 h, at 10 µM, hits give high values.
The target of experiment [3] is L-lactate dehydrogenase (Plasmodium falciparum (isolate CDC / Honduras)) (UniProt Q27743). The experiment in a line: PfLDH activity inhibition – cell lysate, 3D7 strain, counter-screen for P. falciparum growth inhibition project (AID 2304).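 Also: 0% = vehicle and 100% = reference inhibitor.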 The settings on record: P. falciparum 3D7 crude extract, LDH APAD/NBT absorbance; at 2 µM; hits give high values. In general terms: Counterscreens check selectivity or assay interference.
Chain of L-lactate dehydrogenase (Plasmodium falciparum (isolate CDC / Honduras)) (Q27743 whole entry, looked up): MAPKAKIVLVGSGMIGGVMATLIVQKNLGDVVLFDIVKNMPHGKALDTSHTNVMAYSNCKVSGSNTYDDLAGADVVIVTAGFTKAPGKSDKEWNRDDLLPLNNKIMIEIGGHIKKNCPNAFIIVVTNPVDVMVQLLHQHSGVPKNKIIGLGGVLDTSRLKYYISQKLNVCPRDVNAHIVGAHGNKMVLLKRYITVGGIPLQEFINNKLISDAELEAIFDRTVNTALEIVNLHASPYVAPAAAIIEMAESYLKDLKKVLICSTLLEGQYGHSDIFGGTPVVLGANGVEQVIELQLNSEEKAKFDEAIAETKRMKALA

Experiment [4] is described as follows: inhibition of 3D7 malaria parasite growth – strain 3D7 (AID 2306).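 Also: 0% = DMSO wells and 100% = chloroquine plus artemisinin control wells.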 Particulars: P. falciparum 3D7 erythrocytic growth, LDH absorbance, 72 h; at 2 µM; hits give high values.
Experiment [5] addresses Calcium-dependent protein kinase 1 (Plasmodium falciparum (isolate 3D7)) (UniProt P62344). Nature of the experiment: PfCDPK1 kinase inhibitors, biochemical, TCAMS library (AID 1159585; cut-off not given, nearly all actives have IC50 up to about 0.98 µM;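 also: inhibitors leave more ATP so luminescence rises with inhibition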). Particulars: recombinant PfCDPK1, Kinase-Glo ATP depletion luminescence. (Kinase-Glo reads ATP consumption through a luciferase reaction.)
For experiment [6], the target named is Plasmodium falciparum protein kinase 6 (PK6, PF3D7_1337100) (UniProt Q8IDW1). Nature of the experiment: PfPK6 kinase inhibitors, biochemical, TCAMS library (AID 1159586). The settings on record: recombinant PfPK6, Kinase-Glo ATP depletion luminescence.
Chain of Plasmodium falciparum protein kinase 6 (PK6, PF3D7_1337100) (Q8IDW1 1-305): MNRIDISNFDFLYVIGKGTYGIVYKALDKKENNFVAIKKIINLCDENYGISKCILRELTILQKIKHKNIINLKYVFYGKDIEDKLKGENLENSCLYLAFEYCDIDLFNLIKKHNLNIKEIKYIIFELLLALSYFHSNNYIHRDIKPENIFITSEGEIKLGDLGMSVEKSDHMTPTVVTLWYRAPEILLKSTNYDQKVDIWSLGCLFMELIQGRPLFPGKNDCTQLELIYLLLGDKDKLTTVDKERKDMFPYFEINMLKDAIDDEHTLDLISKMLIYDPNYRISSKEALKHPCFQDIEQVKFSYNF
For experiment [7], the target named is Protein kinase 7 (PK7), Plasmodium falciparum 3D7 (PF3D7_0213400) (UniProt Q7YTF7). Nature of the experiment: inhibition of Plasmodium PK7 catalytic activity – biochemical, TCAMS antimalarial set, Kinase-Glo luminescence (AID 1159587). Particulars: recombinant PfPK7, Kinase-Glo ATP depletion luminescence.
Chain of Protein kinase 7 (PK7), Plasmodium falciparum 3D7 (PF3D7_0213400) (Q7YTF7 1-343): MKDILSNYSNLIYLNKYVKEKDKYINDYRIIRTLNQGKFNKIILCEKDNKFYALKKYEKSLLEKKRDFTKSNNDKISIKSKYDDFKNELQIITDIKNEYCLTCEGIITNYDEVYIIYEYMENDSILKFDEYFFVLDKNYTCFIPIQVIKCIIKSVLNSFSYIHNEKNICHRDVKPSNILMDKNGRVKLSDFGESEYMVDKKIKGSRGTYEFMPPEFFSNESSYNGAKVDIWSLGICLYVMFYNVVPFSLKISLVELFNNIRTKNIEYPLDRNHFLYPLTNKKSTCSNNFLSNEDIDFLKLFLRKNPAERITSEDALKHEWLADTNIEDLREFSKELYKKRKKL
Experiment [8] deals with Calcium-dependent protein kinase 4 (Plasmodium falciparum (isolate 3D7)) (UniProt Q8IBS5). The experiment in a line: PfCDPK4 kinase inhibitors, biochemical, TCAMS library (AID 1159588; cut-off not given, nearly all actives have IC50 up to about 0.91 µM). Particulars: recombinant PfCDPK4, Kinase-Glo ATP depletion luminescence.
Chain of Calcium-dependent protein kinase 4 (Plasmodium falciparum (isolate 3D7)) (Q8IBS5 whole entry, looked up): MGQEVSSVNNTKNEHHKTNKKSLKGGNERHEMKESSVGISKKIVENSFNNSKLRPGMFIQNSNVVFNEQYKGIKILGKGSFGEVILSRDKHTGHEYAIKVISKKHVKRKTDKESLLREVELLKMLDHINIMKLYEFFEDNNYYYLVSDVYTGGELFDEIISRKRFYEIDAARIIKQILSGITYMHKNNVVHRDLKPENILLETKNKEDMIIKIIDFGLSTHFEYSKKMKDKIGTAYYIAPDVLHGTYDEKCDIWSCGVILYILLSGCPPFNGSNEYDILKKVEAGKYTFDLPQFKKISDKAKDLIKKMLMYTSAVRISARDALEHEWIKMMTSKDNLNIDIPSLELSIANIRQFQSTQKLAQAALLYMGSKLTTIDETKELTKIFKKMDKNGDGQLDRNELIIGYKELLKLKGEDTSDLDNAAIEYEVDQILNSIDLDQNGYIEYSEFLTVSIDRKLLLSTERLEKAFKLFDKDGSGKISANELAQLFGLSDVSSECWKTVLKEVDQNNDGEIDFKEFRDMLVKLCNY

Chain of Calcium-dependent protein kinase 1 (Plasmodium falciparum (isolate 3D7)) (P62344 whole entry, looked up): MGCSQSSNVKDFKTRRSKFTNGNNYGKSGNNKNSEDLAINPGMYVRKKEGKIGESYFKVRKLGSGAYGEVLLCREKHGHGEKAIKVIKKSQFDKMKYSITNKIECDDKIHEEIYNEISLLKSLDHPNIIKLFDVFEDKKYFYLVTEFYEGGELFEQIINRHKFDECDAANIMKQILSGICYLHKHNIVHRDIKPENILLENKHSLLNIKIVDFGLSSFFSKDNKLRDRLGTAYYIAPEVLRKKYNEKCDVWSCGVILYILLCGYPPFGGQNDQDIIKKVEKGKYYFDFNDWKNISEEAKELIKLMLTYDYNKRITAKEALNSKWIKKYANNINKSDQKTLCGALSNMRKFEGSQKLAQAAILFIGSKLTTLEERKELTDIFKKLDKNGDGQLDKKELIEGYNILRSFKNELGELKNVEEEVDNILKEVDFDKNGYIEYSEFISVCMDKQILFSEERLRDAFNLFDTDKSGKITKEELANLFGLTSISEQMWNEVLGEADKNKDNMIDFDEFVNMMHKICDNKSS

For the compound `O=C(Nc1nc2cc(S(=O)(=O)NCc3ccc(Cl)c(Cl)c3)ccc2n1CCCn1ccnc1)c1ccc(Cl)cc1`, the growth inhibition in experiment [1] was 44%; in experiment [4] it was 101% (active). In addition, the inhibition in experiment [2] is -12%; in experiment [3], 4%. Besides, the result in experiment [5], in experiment [6], in experiment [7] and in experiment [8] was inactive.

As for `Cc1cc(Nc2ccccc2)nc(NCCOc2ccccc2)n1`, the growth inhibition in experiment [1] was 48%; in experiment [4], 100% (active). The inhibition in experiment [2] was -5%; in experiment [3], -1%. The result in experiment [5], in experiment [6], in experiment [7] and in experiment [8] was inactive.

For the compound `COc1cccc2cc(C(=O)N[C@@H](CC(C)C)C(=O)N[C@H](/C=N/NC(=O)Cc3cccnc3)CCc3ccccc3)oc12`, the growth inhibition in experiment [1] is 54% (active); in experiment [4], 82% (active). The values for the inhibition in experiment [2] and in experiment [3] were 6% and 2%, respectively. The outcome in experiment [5], in experiment [6], in experiment [7] and in experiment [8] was inactive.

For `O=C(CN1CCN(S(=O)(=O)C=Cc2ccccc2)CC1)Nc1cc(C(F)(F)F)ccc1Cl`, the growth inhibition in experiment [1] was 63% (active); in experiment [4] it was 96% (active). Moreover, the inhibition in experiment [2] is 23%; in experiment [3] it was 5%. Further, the outcome in experiment [5], in experiment [6], in experiment [7] and in experiment [8] was inactive.

For `Clc1cc(Cl)cc(Nc2ccnc(Nc3cc(Cl)cc(Cl)c3)n2)c1`, the growth inhibition was 73% (active) in experiment [1] and 99% (active) in experiment [4]. For the same compound, the inhibition in experiment [2] was 11%; in experiment [3], -1%. Moreover, the outcome in experiment [5], in experiment [6], in experiment [7] and in experiment [8] was inactive.

For the compound `CCc1ccc(NC(=O)N(CCCn2ccnc2)Cc2csc(-c3ccc(CNCc4ccccc4)cc3)n2)cc1`, the growth inhibition in experiment [1] was 39%; in experiment [4], 103% (active). Moreover, the inhibition is 9% in experiment [2] and 3% in experiment [3]. The outcome in experiment [5], in experiment [6], in experiment [7] and in experiment [8] was inactive.

In the case of `O=C(/C=C/c1ccc(Cl)c(Cl)c1)NCCCCCN1CCC(n2c(=O)[nH]c3ccccc32)CC1`, the growth inhibition was -1% in experiment [1] and 97% (active) in experiment [4]. The figures for the inhibition in experiment [2] and in experiment [3] were 38% and 2%, respectively. In addition, the outcome in experiment [5], in experiment [6], in experiment [7] and in experiment [8] was inactive.

For `CC[C@H](C)CNC(=O)c1cccc(-c2cccc(CNCC3CNCCCO3)c2)n1` (stereo not given in full), the growth inhibition is 54% (active) in experiment [1] and 91% (active) in experiment [4]. For the same compound, the figures for the inhibition in experiment [2] and in experiment [3] were 15% and 1%, respectively. For the same compound, the result in experiment [5], in experiment [6], in experiment [7] and in experiment [8] was inactive.

`COc1ccc(-c2cccc(NC(=O)c3cccc(Cl)c3)c2)cc1CN1CCC(O)CC1`: the figures for the growth inhibition in experiment [1] and in experiment [4] were 16% and 98% (active), respectively. For the same compound, the inhibition in experiment [2] was 38%; in experiment [3], 5%. For the same compound, the result in experiment [5], in experiment [6], in experiment [7] and in experiment [8] was inactive.

Consider `Cc1c(Cc2ccccc2)c(=O)oc2c(C)c3c(cc12)CN(CC(C)c1ccccc1)CO3` (stereo not given), for which the growth inhibition in experiment [1] and in experiment [4] was 98% (active) in each case. For the same compound, the inhibition in experiment [2] is 1%; in experiment [3], -1%. Moreover, the outcome in experiment [5], in experiment [6], in experiment [7] and in experiment [8] was inactive.

Turning to `Cc1ccc(Cn2ncc(N3CCC(N)CC3)c(Cl)c2=O)cc1NC(=O)Nc1ccc(-c2ccccc2)cc1`, the growth inhibition in experiment [1] was 25%; in experiment [4], 90% (active). Moreover, the inhibition in experiment [2] was 29%; in experiment [3], -5%. The result in experiment [5], in experiment [6], in experiment [7] and in experiment [8] was inactive.

Take `CN1CCN(CC2(Nc3nccc(NCCc4cn(C)c5ccccc45)n3)CCCCC2)CC1`: the growth inhibition in experiment [1] was 41%; in experiment [4], 91% (active). Also, the inhibition was 67% (active) in experiment [2] and 2% in experiment [3]. For the same compound, the result in experiment [5], in experiment [6], in experiment [7] and in experiment [8] was inactive.

In the case of `CC[C@H](C)CNC(=O)c1cncc(-c2ccc(CNCCOc3ccccc3)cc2)c1`, the growth inhibition is 0% in experiment [1] and 90% (active) in experiment [4]. For the same compound, the inhibition in experiment [2] was 7%; in experiment [3], 3%. In addition, the outcome in experiment [5], in experiment [6], in experiment [7] and in experiment [8] was inactive.

For `COc1cc2c(cc1N1CCN(C)CC1)N(C(=O)Nc1ccc(-c3ccncc3)c(Cl)c1Cl)CC2`, the growth inhibition in experiment [1] was 4%; in experiment [4] it was 102% (active). Also, the inhibition in experiment [2] was 10%; in experiment [3], -6%. The outcome in experiment [5], in experiment [6], in experiment [7] and in experiment [8] was inactive.

With `N#Cc1cccc(C(=O)Nc2cccc(-c3ccc(CN4CCCC4)cc3)c2)c1`, the values for the growth inhibition in experiment [1] and in experiment [4] were 42% and 98% (active), respectively. Moreover, the inhibition was 11% in experiment [2] and 1% in experiment [3]. The result in experiment [5], in experiment [6], in experiment [7] and in experiment [8] was inactive.

For `N#Cc1c(N2CCCCCC2)nc(N)c2c(N)nc3c(c12)CC(=O)N3c1ccc(F)cc1`, the growth inhibition in experiment [1] is 91% (active); in experiment [4] it was 97% (active). For the same compound, the results for the inhibition in experiment [2] and in experiment [3] were -7% and -1%, respectively. For the same compound, the result in experiment [5], in experiment [6], in experiment [7] and in experiment [8] was inactive.

As for `O=C(N[C@@H](Cc1ccccc1)C(=O)NC1CCCCC1)c1ccc(O)c(-c2ccc(Cl)c(Cl)c2)c1`, the growth inhibition in experiment [1] was 99% (active); in experiment [4], 98% (active). For the same compound, the inhibition is -5% in experiment [2] and 1% in experiment [3]. For the same compound, the outcome in experiment [5], in experiment [6], in experiment [7] and in experiment [8] was inactive.

As for `Cc1cc(N[C@@H](CC(C)C)C(=O)NCCc2ccccc2)nc(NCc2ccccc2C)n1`, the results for the growth inhibition in experiment [1] and in experiment [4] were 74% (active) and 93% (active), respectively. The inhibition in experiment [2] was 17%; in experiment [3] it was 0%. Also, the result in experiment [5], in experiment [6], in experiment [7] and in experiment [8] was inactive.

For `CN(CCCc1c[nH]c2ccccc12)CCC1CCC(NC(=O)/C=C/c2ccc(Cl)c(Cl)c2)CC1` (stereo not given), the growth inhibition in experiment [1] is 63% (active); in experiment [4], 99% (active). Further, the inhibition in experiment [2] is 38%; in experiment [3] it was -3%. The outcome in experiment [5], in experiment [6], in experiment [7] and in experiment [8] was inactive.

As to `Cc1nc2ccc3ccc(CN(C)c4ccc(C(=O)N[C@@H](CCC(=O)O)C(=O)O)cc4)cc3c2c(=O)[nH]1`, the growth inhibition in experiment [1] was 27%; in experiment [4], 95% (active). Besides, the inhibition in experiment [2] was 42%; in experiment [3], 1%. In addition, the result in experiment [5], in experiment [6], in experiment [7] and in experiment [8] was inactive.
